The whole screen tested about 53,000 sequences, of which about 3,700 (7%) were called active. Only a selection was taken, and actives are over-represented in it overall. Values without a mark were called inactive.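 Rule for the calls: active = gene knockdowns whose robust z-score for IL-1 alpha signal is at least 2 or at most -2, so actives lie on both sides; inactive = the rest.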
assay: Components of the Cytosolic LPS Sensing Pathway: Gene Identification via Genome-wide siRNA Screen; conditions: RAW264.7 macrophages, IL-1a HTRF, actives lie on both sides, screened at 100 nM (by protocol), cells primed 5 h with Pam3CSK4 first;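 note: robust z of the log signal after scaling to non-targeting control siRNA wells of the plate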
Summary of the method: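 IL-1a HTRF of supernatants after 24 hour LipidA transfection of Pam3CSK4-primed (5 hours) RAW264.7 cells, 48h post-siRNA transfection (100 nM). Scores: percent of plate negative-control median, then log-based robust z-score.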

Row | Sequence | z-score
1 | CCAUACAUAUAGACAAUCCTT against AY358078 | 0.796
2 | GGCAGAGCUCAAAAAGAAATT against Ankrd1 | -1.94
3 | GCCUUCUUAAGCUCUGAGCTT against Dhrs13 | -2.97 (active)
4 | CGAAGUCUGAAACACAUGUTT against A730018C14Rik | 4.13 (active)
5 | GGGCUGGUCAUUUACUAAGTT against Cdh22 | 1.32
6 | GGUUCGCCCUUGGAAAUGGTT against Dmap1 | -0.258
7 | GGAUGUGGGUGGAUAUCAUTT against Sit1 | 0.145
8 | GGAGCUGAGCAACAUCACATT against Il13 | -1.35
9 | CGAACGAUUGAAGAUUUCUTT against Nat3 | 2.81 (active)
10 | CCUCAUGUCUACAAAGUUATT against Gvin1 | -1.14
11 | GGAUCCUCACCAAGAUUACTT against Mrps22 | 0.391
12 | GGACAAGAAUUGGAACAAATT against Zfp84 | 1.43
13 | GGUGCGAAGGAAAUUGCACTT against Mrps26 | 1
14 | GGGCAUCCUGGAUCAUCAUTT against Nlrp6 | -1.64
15 | GGCCAAACUAAUGUUUUUCTT against Prox2 | -0.594
16 | GCUUCAGGAGCUCUACUGUTT against Catsper3 | -0.736
17 | GGUCCACUGAUUCUGAUAATT against Cyp4a31 | 1.79
18 | CCUAAAUUAGUAGGACGGUTT against Cdkn1a | 0.675
19 | GGAGCACAGUUUUGGUGCUTT against Olfr576 | 1.82
20 | GGCAUUAACCUGAGAUGAUTT against Sprr2i | -1.42
21 | GGUCAACAAGCAUGCAUUUTT against Wars | -1.65
22 | GGAGAAAGUUUUGGAAAAATT against Slc24a5 | -0.622
23 | GGAAGUAGAUUAGAUGGUATT against Akt3 | 0.52

Row | Sequence | z-score
24 | GGGCGAAGAUACAAGUGACTT against Tnp2 | -1.76
25 | GCUCUGUUGUGGAUGCAAUTT against Lonrf2 | 0.859
26 | CCGACUCCAGUUGAAUGUUTT against Tgif2 | -0.572
27 | GGGUGCAUCCCAUUCUCUUTT against Pld1 | -0.0755
28 | GGAGAGGGUCUUAGUCAGATT against Wasf1 | 0.802
29 | GGAAGAUAAAUCACAAUCATT against Cdc37l1 | 0.051
30 | GGGAAUGCACUACAACUACTT against Chpf | 1.16
31 | GCACUGUCGCAUCAUCAGATT against D230025D16Rik | 1.83
32 | GGGUGUGACGAUUCUCACCTT against Olfr800 | 0.705
33 | GGUGAAGAAGGAGACAAAGTT against Tmem43 | 0.347
34 | GGGAGAAACCUGUGCAAAUTT against Serpinb6c | 0.459
35 | GGUUUAACUGUAGCAUAAGTT against Pde12 | -0.0106
36 | GCGAGCUAUUCUUCCUUGUTT against Eif4a1 | -2.13 (active)
37 | GGUACAAGGUCAUCAUGAGTT against Olfr1341 | -2.85 (active)
38 | GGAUUUUCACCAACAGCCUTT against Gh | 0.046
39 | GGAAAGAGGAAAUCUUUAGTT against Furin | 2.04 (active)
40 | GGUAUUCAGUAUUUUGACUTT against Olfr196 | 1.56
41 | GGCCCUCAAUACCUGUGGUTT against Olfr690 | -3.13 (active)
42 | GGUACCAUGAAGGAUUUAUTT against Tspan2 | 3.24 (active)
43 | CCACCAGAUACAUAUUUGUTT against Gnpnat1 | -0.352
44 | GGAGACUUUGAAAAAAGACTT against Mrps31 | 0.5
45 | GGAAGUGCUUUGAAGAAGATT against Strip2 | 1.21
46 | GCACCAAUACAUUUGGACCTT against Nabp1 | 1.74

Row | Sequence | z-score
47 | GGUGGAGUUAGAAAACUACTT against BC048679 | -0.341
48 | GGCGAACACCAUGAAAAGGTT against Lin7b | 0.794
49 | CCUAAGCUUAGAUCAACAUTT against Dhx36 | -0.735
50 | GCACUGUAUUCUUGAGCACTT against 1700020L24Rik | 2.06 (active)
51 | GGAAAUUGCUCAGGAGUUUTT against Anxa5 | -1.26
52 | CCUAAUCUCUUGUAGGUAUTT against AU018091 | 1.03
53 | CCGUAGACUCGGUGAAGCUTT against Plpbp | -0.143
54 | GCGGCUUUACAAGGAUGACTT against Elob | 2 (active)
55 | GCAGGUUAGAGUCACUUGUTT against Trim67 | 0.143
56 | GGGCCAAGGAACCUAUUUGTT against Ltbr | 0.58
57 | GGAAAAUCUCCGUUGUCUCTT against Acin1 | -2.76 (active)
58 | GCAUGCUAGAAGCUAAAAATT against Golga3 | 1.48
59 | GGUUGGUCACCUAAUCCAGTT against Aldh2 | 0.523
60 | CCAGACGCGUAACUGCUACTT against Cox6b2 | 3.26 (active)
61 | GGCUGUUUUUACCCUACUUTT against Vmn1r72 | -0.441
62 | CCAAGUACCCUGAGAGUUUTT against Pnpla6 | 1.46
63 | GGCCAAGGAUCCAUCUGUATT against Magee1 | 0.11
64 | GGAAUAUUUUGCUUGUGUGTT against Dnmt3a | -0.925
65 | GGUUGUGAGUCAGUCUAGUTT against Tia1 | -1.55
66 | GGUGUUUAAUAAUGUUGUCTT against Olfr976 | -0.27
67 | UCUCCUUCAUUCCAUGUAUTT against Olfr441 | -2.18 (active)
68 | CCGAAAUCCUACAUAUAUGTT against B430209F14Rik | -0.306
